Results on 13 molecules are retold here after PubChem BioAssay (EPA / NIEHS).

Activity calls are given as the source filed them. The calls were made as follows: active = hit-call score of the fitted dose curve at least 0.9, where 1 is the maximum; inactive = score below 0.9.

This assay can be described thus: CCTE_Simmons_MITO_max_resp_rate: CCTE's HepG2 Seahorse XF Respirometric Screening Assay at Maximal Respiratory State [uncoupled], Simmons Lab (AID 2284002). Particulars: actives raise or lower the signal. Here is the method:
CCTE_Simmons_MITO is cell-based, respirometric assay using HepG2 cells and a Seahorse XF Analyzer to measure oxygen consumption rates over four temporal phases spanning a total of 72 minutes: pre-injection (pre-treatment), basal (following test compound injection), maximal (following FCCP uncoupler injection), and inhibited (following rotenone/antimycin A injection)CCTE_Simmons_MITO_max_resp_rate is one of 4 assay components calculated from the CCTE_Simmons_MITO assay. It is designed to make measurements of maximal respiration using a form of respirometric reporter, as detected with […] signals by Seahorse XF96 technology. Data from the assay component CCTE_Simmons_MITO_max_resp_rate was analyzed at the endpoint, CCTE_Simmons_MITO_max_resp_rate_OCR, with bidirectional fitting relative to DMSO as the negative control and baseline of activity. Using a type of respirometric reporter, measures of maximal respiration for gain or loss-of-signal activity can be used to understand cellular oxygen consumption as it relates to cellular respiration. To generalize the intended target to other relatable targets, this assay endpoint is annotated to the mitochondria intended target family, where the subfamily is respiration.
Test chemicals were administered as a titrated series of 7 concentrations from 125 nM up to 100 uM [final] prior to kinetic endpoint detection at 6 minute intervals [3 min mix followed by 3 minutes measure] for 72 minutes. Three biological replicates of technical singles were run for every chemical concentration tested. Dimethylsulfoxide [DMSO] was used as the vehicle control. The electron transport chain inhibitor fenpyroximate was used as the positive control for decreased basal respiration and was administered as a titrated series of 6 concentrations from 250 nM up to 2.75 uM [final] with technical triplicates for the top concentration only. The uncoupler 2,4-dintirophenol was used as the positive control for increased basal respiration and was administered as a titrated series of 6 concentrations from 938 nM up to 40 uM [final] with technical triplicates for the top concentration only. A Seahorse XF Analzyer is required to measure the response.
Take `CN1CCN(c2ccccc2/C=C2\SCCN(c3ccc(Cl)c(Cl)c3)C2=O)CC1`: the outcome was inactive.
In general, AC50 refers to the concentration at which the activity in the assay is half-maximal. `NC(=O)N1C(=O)C(C(=O)c2cc(Cl)cs2)c2cc(F)c(Cl)cc21` (stereo not drawn): the AC50 is 17.7 µM (active).
In the case of `CCCOC(=O)c1ccc(O)cc1`, the molecule was classed as inactive.
The same measure, in the same setting: the same measure for `O=C(O)Cc1cc(I)c(Oc2cc(I)c(O)c(I)c2)c(I)c1`: “inactive”.
`Cc1cc(CCN2CCN(c3nsc4ccccc34)CC2)cc2c1NC(=O)CC2(C)C`: the AC50 is 17 µM (active).
Regarding `O=[N+]([O-])c1ccc(O)cc1`, the outcome was inactive.
Still for that read-out and setting: the same measure for `Nc1cccc2c(N)cccc12`: “inactive”; for `OC1CCC(C2CCCCC2)CC1` (stereo not drawn): “inactive”.
In the case of `NC(=O)N(O)[C@@H]1C=C[C@H](Oc2cccc(Oc3ccc(F)cc3)c2)C1`, the AC50 is 32.4 µM (active).
Still for that read-out and setting: the same measure for `CC[C@H](c1ccc(O)cc1)[C@@H](CC)c1ccc(O)cc1`: 30 µM (active).
Regarding `Oc1cc2ccccc2c2ccccc12`, the result was inactive.
For `CCCCCCCCCCCCN1CCCC1=O`, the AC50 was 34.8 µM (active).
Same read-out and setting: the same measure for `CCc1nn(C2CCCCC2)c2cc(C3(C#N)CCC(C(=O)O)CC3)ccc12` (stereo not drawn): 25 µM (active).
